Results reported in PubChem BioAssay (NCI).
Compounds without any hit were thinned out: in the full panel of roughly 79,000, 15% have a hit. A number with no mark means an inactive call. Active and inactive are the calls of the source. No stated cut-off is given here; in the data, active means growth inhibition above about 70%; inactive means the rest.

Columns and labels:
[1] = NCI Yeast Anticancer Drug Screen. Data for the rad50 strain (AID 155);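 further: 0% = growth of vehicle-only cultures of the same strain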; settings: S. cerevisiae rad50 strain growth inhibition, hits give high values
Procedure, shortened: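 Inhibition values express reduced yeast growth in compound-treated cultures relative to vehicle-treated controls.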

[2] = NCI Yeast Anticancer Drug Screen. Data for the mec2-1 strain (AID 157); settings: S. cerevisiae mec2-1 strain, hits give high values
Procedure, shortened: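 Mutant yeast (mec2-1) grown with compound; growth inhibition relative to vehicle control reported.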

[3] = NCI Yeast Anticancer Drug Screen. Data for the sgs1 mgt1 strain (AID 161);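 further: 0% = growth of cultures given vehicle only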; settings: S. cerevisiae sgs1 mgt1 strain, hits give high values
Procedure, shortened: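 Compounds are added to genetically altered yeast, and growth is compared with cultures given vehicle alone to give percent inhibition.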

[4] = NCI Yeast Anticancer Drug Screen. Data for the cln2 rad14 strain (AID 165);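 further: 0% = growth equal to vehicle treated cultures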; settings: S. cerevisiae cln2 rad14 strain, hits give high values
Procedure, shortened: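 Readout is yeast growth inhibition versus vehicle-treated controls, using a strain with cln2 and rad14 alterations exposed to compound.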

[5] = NCI Yeast Anticancer Drug Screen. Data for the bub3 strain (AID 167); settings: S. cerevisiae bub3 mutant strain, hits give high values
Procedure, shortened: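 Steps: expose the mutant yeast strain to compound; grow alongside vehicle-treated cultures; measure growth; express inhibition against the vehicle cultures.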

[6] = NCI Yeast Anticancer Drug Screen. Data for the mlh1 rad18 strain (AID 175); settings: S. cerevisiae mlh1 rad18 strain growth inhibition, hits give high values
Procedure, shortened: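 Genetically defined yeast (DNA repair-deficient) exposed to compounds; growth inhibition determined relative to vehicle.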

[7] = at 5.0 µM (retest, dose inferred, filed as 0.5)
[8] = at 50.0 µM (retest, dose inferred, filed as 5.0)

Row | Structure (SMILES) | growth inhibition [1, 7] | growth inhibition [1, 8] | growth inhibition ([1]; at 50.0 µM) | growth inhibition [2, 7] | growth inhibition [2, 8] | growth inhibition ([2]; at 50.0 µM) | growth inhibition [3, 7] | growth inhibition [3, 8] | growth inhibition ([3]; at 50.0 µM) | growth inhibition [4, 7] | growth inhibition [4, 8] | growth inhibition ([4]; at 50.0 µM) | growth inhibition [5, 7] | growth inhibition [5, 8] | growth inhibition ([5]; at 50.0 µM) | growth inhibition [6, 7] | growth inhibition [6, 8] | growth inhibition ([6]; at 50.0 µM)
1 | O=C(Nc1ccc(S(=O)(=O)NC2CCCCC2)cc1)OC1CCCCCCC1 | 69% | 74% (active) | 72% (active) | 99% (active) | 81% (active) | 53.2% | 72% (active) | 40% | 77.6% (active) | 12% | 75% (active) | 75% (active) | 92% (active) | 79% (active) | 67% | 90% (active) | 58% | 76.7% (active)
2 | COc1ccc(/C=C2\CN(C)C/C(=C\c3ccc(OC)cc3)C2=O)cc1 | 22% | 75% (active) | 14.2% | 18% | 79% (active) | 21.6% | 3% | 87% (active) | 31.9% | 15% | 70% (active) | 38.8% | 3% | 85% (active) | 30.8% | 25% | 87% (active) | 26.9%
3 | O=C(O)CN(CC(=O)O)C1CCCCC1N1CC(=O)OC(=O)C1 (configuration not stated) | 35% | 35% | 74.3% (active) | 17% | 17% | 81.1% (active) | 26% | 26% | 75% (active) | 3% | 3% | 64.3% | -7% | -7% | 80.3% (active) | 25% | 25% | 76% (active)
4 | Cc1ccccc1Sc1ccccc1[N+](=O)[O-] | 2% | 35% | 12.9% | 1% | 5% | 12.8% | 0% | 27% | 26.1% | 5% | 7% | 11.1% | -1% | 8% | 20.6% | 2% | 39% | 74.5% (active)
5 | CC(CC(C#CCN(C)C)N(C)C)CC(C)(C)C (configuration not stated) | 22% | -9% | -5.3% | 1% | -10% | 15.6% | 3% | 5% | 13.3% | 1% | 24% | -7.5% | 7% | 14% | 41.1% | 6% | -5% | 38.6%
6 | Cc1ccc([P+](CCN2C(=O)c3ccccc3C2=O)(c2ccc(C)cc2)c2ccc(C)cc2)cc1 | 77% (active) | 98% (active) | 89.8% (active) | 72% (active) | 99% (active) | 90.3% (active) | 89% (active) | 99% (active) | 90.5% (active) | 71% (active) | 99% (active) | 87.9% (active) | 86% (active) | 99% (active) | 90.5% (active) | 64% | 98% (active) | 87.7% (active)
7 | Cc1cccc(/C=N/Nc2cc(C)nc3ccccc23)n1 | 1% | 2% | 92.7% (active) | -3% | -3% | 37.8% | -2% | 35% | 53.6% | 5% | 40% | 53.8% | 2% | 7% | 19.7% | -1% | 34% | 46.4%
8 | Cc1ccc(/C=N/Nc2ccc([N+](=O)[O-])cc2[N+](=O)[O-])cc1 | -2% | -4% | 19.4% | -1% | -2% | -8.75% | -3% | -3% | 10.6% | -4% | -9% | 20.1% | -3% | -4% | -9.15% | -4% | -4% | -3.9%
9 | CC/C(=C(\CC)c1ccc(O)c(CN(CC)CC)c1)c1ccc(OC)cc1 | -1% | 68% | 99.4% (active) | 15% | 62% | 99.7% (active) | -31% | 92% (active) | 99.6% (active) | -1% | 80% (active) | 99.5% (active) | 0% | 65% | 99.4% (active) | 5% | 99% (active) | 99.5% (active)
10 | COc1ccc(C(O)/C(=N\NC(N)=S)c2nc3ccc([N+](=O)[O-])cc3[nH]c2=O)cc1OC (configuration not stated) | 4% | 97% (active) | 66.1% | 1% | 99% (active) | 28.2% | 4% | 97% (active) | 20.6% | 1% | 98% (active) | 6.55% | 6% | 98% (active) | 22.7% | 0% | 97% (active) | 52.8%
11 | CCOC(=O)C1=C(C)NC(=O)NC1c1coc2cc(C)cc(C)c2c1=O (configuration not stated) | -1% | 10% | 12.4% | -2% | 15% | -5% | 3% | 14% | -2.5% | 20% | 5% | 52.2% | 14% | -4% | -15.8% | 0% | 1% | -7.1%
12 | Nc1ncnc2c1c(-c1ccc(Cl)cc1)cn2-c1ccccc1 | 21% | 62% | 51.2% | 11% | 52% | 30.1% | 42% | 82% (active) | 85.2% (active) | 2% | 35% | 45% | 13% | 65% | 48.7% | 13% | 76% (active) | 26.7%
13 | CC1(C)CC(=O)C(C(c2ccc3c(c2)OCO3)N2CCOCC2)C(=O)C1 (configuration not stated) | -22% | -17% | 99.2% (active) | 9% | -13% | 99.5% (active) | -21% | 4% | 99.3% (active) | -9% | 3% | 98.2% (active) | 20% | -11% | 98.8% (active) | -26% | -27% | 99.1% (active)
14 | CC(=Nc1ccc(S(=O)(=O)c2ccc(N=C(C)N3CCCCC3)cc2)cc1)N1CCCCC1 | 0% | 2% | -0.05% | -1% | -1% | 4% | -2% | 1% | -6.45% | -5% | -2% | -10.5% | -1% | -1% | -2.55% | -2% | -5% | -2.15%
15 | CCCCCCCCCCOC(=O)c1cc[n+](C)cc1 | -4% | -5% | 13.8% | 7% | 6% | 9.5% | -5% | 0% | -1.75% | -3% | -4% | 46.1% | -5% | -6% | -0.65% | -2% | -1% | -18.9%
16 | COC(=O)c1cccc2c1C(=O)c1ccccc1-2 | -7% | 37% | 22.7% | -37% | -14% | -9.6% | -8% | -11% | -5.9% | -3% | -19% | 71.2% (active) | -23% | -54% | -10.7% | -2% | -6% | 1.55%
17 | Cc1ccc(C(=O)C(CN(C)C)CN(C)C)cc1 | 16% | 41% | 83.7% (active) | 12% | 63% | 92.3% (active) | 20% | 76% (active) | 88.5% (active) | 17% | 39% | 73.2% (active) | 16% | 65% | 88.7% (active) | 14% | 72% (active) | 88% (active)
18 | COc1cc2c(c(OC)c1OC)-c1ccc(SC)c(=O)cc1[C@@H](NC(=O)Oc1ccccc1)CC2 | 73% (active) | 31% | 54% | 24% | 29% | -0.55% | -9% | 9% | -2.45% | -12% | 13% | 1.65% | -8% | 8% | 0.9% | 20% | 43% | 12.6%
19 | Nc1[nH]cnc(=S)c1NC=O | -1% | -4% | 13.9% | -1% | -5% | 2.8% | -2% | -5% | 35% | -4% | -5% | 0.4% | 0% | -3% | 42.3% | -3% | -3% | -1.9%
